Source: PubChem (National Center for Advancing Translational Sciences (NCATS))
This is a sample that favours compounds with a hit; in the whole collection about 10% have one here.
KB-3-1 cytotox: qHTS assay for MDR1-selective chemotherapeutics: Primary screen using the parental adenocarcinoma cell KB-3-1 | KB-3-1 viability, CellTiter-Glo ATP luminescence, 72 h | Potency, µM (series often up to 46.1 µM), most hits filed as cytotoxic | 1.4% of 400,000 active; further: nearly all actives have a fitted effect of over 60% in size
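Luminescent ATP read-out (CellTiter-Glo) measures survival of drug-naive KB-3-1 cells after 72 h compound exposure at 37 °C. Titration series was screened from lowest to highest concentration, with DMSO vehicle plates as background controls.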
RORg inh: qHTS for inhibitors of ROR gamma transcriptional activity; Potency, µM (series often up to 53.6 µM), hits mostly inhibitors; AID 2551, 2010; Drosophila S2 Gal4-RORgamma UAS-luciferase reporter, 20 h; Nuclear receptor ROR-gamma (Mus musculus), P51450; 5.4% of 310,000 active; further: nearly all actives have a fitted effect of over 60% in size
Target sequence (P51450 whole entry, looked up, the tested form may be a part): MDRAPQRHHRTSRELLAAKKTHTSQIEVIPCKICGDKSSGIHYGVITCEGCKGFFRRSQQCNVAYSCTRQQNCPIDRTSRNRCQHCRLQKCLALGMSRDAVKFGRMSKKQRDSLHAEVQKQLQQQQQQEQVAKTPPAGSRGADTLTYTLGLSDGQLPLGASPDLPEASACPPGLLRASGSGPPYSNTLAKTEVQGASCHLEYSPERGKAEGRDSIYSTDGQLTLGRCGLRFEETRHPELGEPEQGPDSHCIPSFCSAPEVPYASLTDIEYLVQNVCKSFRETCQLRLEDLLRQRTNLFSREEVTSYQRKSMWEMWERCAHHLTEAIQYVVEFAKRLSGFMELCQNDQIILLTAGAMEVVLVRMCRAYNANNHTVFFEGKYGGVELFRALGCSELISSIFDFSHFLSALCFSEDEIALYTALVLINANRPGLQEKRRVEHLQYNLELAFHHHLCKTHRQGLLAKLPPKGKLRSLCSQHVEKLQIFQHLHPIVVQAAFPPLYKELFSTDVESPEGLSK
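ROR gamma transcriptional activity was tracked as Gal4-UAS luciferase output in stably transfected Drosophila Schneider cells, with compound added 1 hr before 700 uM copper sulfate induction and a 20 hr ambient-temperature incubation.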
SW480 rerep: A quantitative high throughput screen for small molecules that induce DNA re-replication in SW480 colon adenocarcinoma cells; SW480 DNA re-replication, Hoechst DNA content imaging, 48 h; Potency, µM (doses to about 46.1 µM), usual class: activators; 1.8% of 340,000 active; further: nearly all actives have a fitted effect of over 55% in size
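Treated cells incubate 48 hr (37 C, 5% CO2), are stained 40 min with Hoechst, and nuclear fluorescence is enumerated; a rise in nuclei with high DNA signal marks re-replication.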
Gal4-VP16 FLuc: VP16 counterscreen qHTS for inhibitors of ROR gamma transcriptional activity; Drosophila S2 Gal4-VP16 UAS-luciferase, luminescence, 20 h; Potency, µM (top dose mostly 53.6 µM), actives largely listed as inhibitors; 3.5% of 310,000 active; AID 2546, 2010;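 further: Gal4-VP16 expression switched on by copper sulfate through the metallothionein promoter; nearly all actives have a fitted effect of over 50% in size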
MCF10A rereplic: A quantitative high throughput screen for small molecules that induce DNA re-replication in MCF 10a normal breast cells; 2.9% of 350,000 active; Potency, µM (series often up to 46.1 µM), actives largely listed as activators; MCF 10A DNA re-replication, Hoechst nuclear intensity, 48 h; further: nearly all actives have a fitted effect of over 50% in size
KB-V1 MDR tox: qHTS assay for MDR1-selective chemotherapeutics: Primary screen using the drug-selected MDR subline cells KB-V1; KB-V1 MDR cells viability, CellTiter-Glo, 72 h; Potency, µM (series often up to 46.1 µM), actives largely listed as cytotoxic; 3.4% of 400,000 active; AID 1347076, 2019; further: nearly all actives have a fitted effect of over 60% in size
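Potencies derive from concentration-effect curves fitted to normalized luminescence (CellTiter-Glo) of KB-V1 cells treated for 72 h at 37 degrees C in phenol-red-free DMEM containing 10% FBS.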
Numbers stand for hits; i = inactive; ? = inconclusive; nt = no result given; ! = repeats disagree; [ ] = remark or other dose. The call rests on the fitted dose curve; in most records, active means well fitted curve in the direction sought with a large enough effect; inconclusive means small, poorly fitted or top-dose-only effect, or another doubt; inactive means no such curve, though single readings can be large; an effect the other way counts as inactive or inconclusive.

SMILES	KB-3-1 cytotox	RORg inh	SW480 rerep	Gal4-VP16 FLuc	MCF10A rereplic	KB-V1 MDR tox
O=C(O)c1cc(-c2cc(C(=O)O)c3ccccc3n2)nc2ccccc12	nt	i	nt	i	nt	nt
COC(=O)CSc1nc2ccc(NC(=O)c3ccccc3C(=O)N3CCOCC3)cc2s1	i	?	i	i	i	?
COC(=O)[C@]12CCCCC=C1N(Cc1ccc(Cl)cc1Cl)C(=O)[C@H](CC(=O)N1CCSCC1)C2	i	nt	nt	nt	nt	i
Cc1cccc(-c2noc(-c3ccc(NCc4ccccc4)c([N+](=O)[O-])c3)n2)c1	i	nt	nt	nt	nt	i
O=C1CCC[C@@H]2CC(NCc3ccc(Cl)c(Cl)c3)C[C@@H]3CCN1[C@H]23 (stereo not given in full)	nt	i	nt	i	nt	nt
COc1ccc(NCC(=O)N/N=C/C=C\c2ccccc2)cc1	i	11µM	i	13µM	i	i
CSCC[C@H](NC(=O)[C@H](CC(C)C)NC(=O)[C@@H]1CCCN1C(=O)[C@H](Cc1ccccc1)NC(=O)[C@H](Cc1ccccc1)NC(=O)[C@H](CCC(N)=O)NC(=O)[C@H](CCC(N)=O)NC(=O)[C@@H]1CCCN1C(=O)[C@H](CCCCN)NC(=O)[C@@H]1CCCN1C(=O)[C@@H](N)CCCN=C(N)N)C(N)=O	nt	i	nt	i	nt	nt
Cn1c2c(c(=O)n(C)c1=O)CS(=O)c1ccccc1N2 (stereo not given)	i	nt	nt	nt	nt	i
CCSc1nnc(NC(=O)C(CC)(C(F)(F)F)C(F)(F)F)s1	i	10µM	i	16µM	?	?
CC(=O)n1cc(N(C(=O)CCl)c2ccccc2)c2ccccc21	?	?	1.64µM	?	16.4µM	?
CN(C)/C=N/C(=S)Nc1cc(Cl)cc(Cl)c1	i	i	i	i[10 µM]	i	i
CN(C(=O)c1ccc(N2CCOCC2)c([N+](=O)[O-])c1)C1CCCCC1	i	i[1.91 µM]	i	i	i	i
COc1cc(CNCc2ccccc2)cc(Cl)c1OC	i	i	i	i[10 µM]	i	i
COc1ccc2nc(-n3c(O)c(C4=c5ccccc5=NC4=O)[nH]c3=S)sc2c1	i	12.6µM	i	?	i	i
Nc1ccc2c(c1)C(=NO)c1cc([N+](=O)[O-])ccc1-2	i	nt	10.3µM	nt	i	i
NNC(=O)c1cc(-c2ccc(O)cc2)nc2ccc(Br)cc12	i	12.6µM	i	?	?	i
O=S(=O)(c1ccc(Cl)cc1)c1nc(-c2ccco2)oc1SCc1ccc(F)cc1	i	nt	nt	nt	nt	?
Cc1ccc(S(=O)(=O)NCCc2nnc3ccc(SCc4ccccc4C)nn23)cc1	i	nt	nt	nt	nt	i
Cc1ccc(S(=O)(=O)n2cnc3ccccc32)cc1	i	i	i	i	i	?
N#Cc1ccc(OCC(=O)N2CCN(c3ccc(C(F)(F)F)cn3)CC2)cc1	i	nt	?	nt	i	i
CCCC(C(=O)NC1CCCC1)N(Cc1cccs1)C(=O)c1snc(C(N)=O)c1N (stereo not given)	i	i	i	i	i	2.3µM
Cc1ccc(C(c2nnnn2C2CCCC2)N2CCc3ccccc32)cc1 (stereo not given)	i	?	i	?	?	21µM
COc1ccc(CSCCNC(=S)Nc2ccccc2)cc1Cl	i	4.5µM	i	?	i	i
Cc1ccc(S(=O)(=O)Cc2ccccc2Cl)cc1	?	i	?	i	?	?
O=C(CN1CCCCCCC1)NC(=O)NC1CCCCC1	?	i	i	i	16.4µM	?
SMILES	KB-3-1 cytotox	RORg inh	SW480 rerep	Gal4-VP16 FLuc	MCF10A rereplic	KB-V1 MDR tox
CCN(CC1COc2ccccc2O1)S(=O)(=O)c1ccc(C)cc1 (stereo not given)	i	i	i	i	i	23µM
O=C(Nc1cccc(Cl)c1)Nc1nc(-c2ccccc2)cs1	i	i	i	i	0.82µM	i
COc1cccc(CNC(=O)[C@@H]2CCCN2C(=O)OC(C)(C)C)c1	i	nt	nt	nt	nt	?
Cc1c(C(=O)NCc2cccc(C(F)(F)F)c2)sc(=O)n1Cc1cccc(F)c1	?	nt	nt	nt	nt	15µM
CC1=C(C(=O)Nc2ccccc2)C(c2ccccc2C)n2nc(SCC(=O)c3ccc(C)cc3)nc2N1 (stereo not given)	i	nt	nt	nt	nt	i
CCN(CC)C(=O)Cn1c(=O)n(-c2ccc(C)c(C)c2)c(=O)c2c3c(sc21)CCCCC3	i	nt	nt	nt	nt	i
Cc1cc(-c2ccco2)c(C#N)c2nc3ccccc3n12	?	?	i	?	18µM	i
CC(C)NS(=O)(=O)c1ccc(OCC(=O)Nc2ccc(F)cc2F)cc1	i	i	i	i	i	16µM
Brc1cc2c(cc1C1Nc3ccccc3C3C=CCC31)OCO2 (stereo not given)	?	i	16µM	i	?	?
Fc1ccc(NC(=S)Nc2cc(Cl)ccc2Cl)cc1	i	?	i	i	i	?
C=CCc1c(C)nc(C)nc1N/N=C/c1ccccc1	i	10µM	i	1.58µM	i	i
CCCCN(CC)C(=O)CSc1nc2n[nH]c(C)c2c(=N)n1-c1cccc(C)c1	i	i	?	i	i	?
Cc1c(C(=O)O)sc2nc(/C=C/c3cccc(O)c3)[nH]c(=O)c12	i	i	?	i	7.31µM	i
COc1cccc(Cn2c(=O)c(-c3cn(C)c4ccccc34)nc3cnc(N4CCNCC4)nc32)c1	nt	20µM	nt	?	nt	nt
COc1cccc(CNC(=O)CSc2cc(C)[nH]c(=O)n2)c1	?	nt	nt	nt	nt	i
C=CCNCC(=O)Nc1sc2c(c1C(=O)Nc1ccc(OC)cc1OC)CCC2	i	0.447µM	i	1.26µM	i	?
CCN(CC)C(=O)Cn1c(=O)n(-c2ccc(OC)cc2OC)c(=O)c2c(C)c(C(=O)N(CC)CC)sc21	i	nt	nt	nt	nt	i
O=c1[nH][nH]c(=O)c(Cl)c1Cl	i	nt	i	nt	i	i
CC1CCN(C(=O)c2ccccc2NC(=O)c2cccs2)CC1	i	nt	i	nt	i	i
Cc1ccc(C)c(-n2c3nc(=O)n(C)c(=O)c-3cc3ccccc32)c1	i	i	i	i	14.6µM	i
C=CCn1c(-c2ccc3ncccc3c2)n[nH]c1=S	i	?	?	?	i	?
COc1ccc(C=CC(=O)C=CC=Cc2ccccc2)cc1	?	nt	21µM	nt	?	i
FC(F)(F)c1ccc(/C=N/n2c(C3CCCCC3)n[nH]c2=S)cc1	i	i	i	10µM	23.1µM	i
Fc1ccc(/C=N/NC(=S)Nc2ccc(Cl)cc2)cc1F	i	0.71µM	i	1.4µM	i	i
O=C(CNC(=O)C(c1ccccc1)c1ccccc1)OCC(=O)c1ccc2ccccc2c1	i	nt	nt	nt	nt	i
O=C(CN1CCN(c2ccccn2)CC1)N1c2ccccc2Sc2ccc(C(F)(F)F)cc21	?	i	?	i	i	?
Cc1ccc(N2C(=O)CC(N(O)C3CC(=O)N(c4ccc(C)cc4)C3=O)C2=O)cc1 (stereo not given)	i	i	i	i	i	i
CC(=O)Oc1ccc(/C=N/NC(=S)Nc2ccccc2)cc1	i	2µM	i	2.5µM	i	i
O=C(NNC(=S)Nc1ccc(Br)cc1Cl)c1ccncc1	i	i	i	20µM	i	?
COc1cccc(CNC(=O)CSc2ncc(S(=O)(=O)c3ccc(C)c(Cl)c3)c(=O)[nH]2)c1	i	nt	nt	nt	nt	i
